Screening data from PubChem.
LMNA splice mod: qHTS Assay for Modulators of Lamin A Splicing; HeLa LMNA splicing GFP/RFP minigene ratio, 48 h; Potency, µM (highest dose often 46.1 µM), for the others: at the top dose ratio change, negative = inhibition, hits mostly inhibitors; actives 0.01% (n = 200,000); active means well fitted inhibition curve with a large enough effect in the signal ratio, with a control signal flat, not every such curve was filed as active; inconclusive means small, poorly fitted or top-dose-only effect, or effect the other way, or a change in a side signal; the % refers to the signal ratio; further: on the % scale 0 is the no-effect control and ±100 the full control effect
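S3 HeLa cells stably expressing lamin A-EGFP splicing minigene plus DsRed2, 600 cells/well, 48 h compound exposure at 37C. Laser-scanning cytometry; analysed as GFP (500-530 nm)/RFP (575-640 nm) total intensity ratio; 0.5% DMSO vehicle.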
HTT cytoprotect: qHTS Multiplex Assay to Identify Dual Action Probes in a Cell Model of Huntington: Cytoprotection (ATP) | actives 0.14% (n = 230,000) | Potency, µM (top dose mostly 56.4 µM), for inactives: cytoprotection (ATP increase), most hits filed as activators | PC12 HTT-Q103 induced, cytoprotection, ATP luminescence, 40 h | AID 1471, 2008; active means well fitted curve in the direction sought with a large enough effect; inconclusive means small, poorly fitted or top-dose-only effect, or another doubt; inactive means no such curve, though single readings can be large; an effect the other way counts as inactive or inconclusive; further: % of control where 0% means no effect; nearly all actives have a fitted effect of over 45% in size
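ATP quantification (ATPlite) reports survival of PC12 cells in which tebufenozide, 100 nM final, switches on Htt exon 1 with 103 glutamines linked to GFP; compounds are titrated.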
HTT aggregate: qHTS Multiplex Assay to Identify Dual Action Probes in a Cell Model of Huntington: Aggregate Formation (GFP) | Potency, µM (series often up to 46.1 µM), for inactives: at the highest dose activity change, negative = inhibition, hits mostly inhibitors | AID 1688, 2009 | actives 1.1% (n = 220,000) | PC12 HttQ103-GFP aggregates, Acumen cytometry, 40 h; active means well fitted curve in the direction sought with a large enough effect; inconclusive means small, poorly fitted or top-dose-only effect, or another doubt; inactive means no such curve, though single readings can be large; an effect the other way counts as inactive or inconclusive; further: on the % scale 0 is the no-effect control and ±100 the full control effect; nearly all actives have a fitted effect of over 60% in size
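Read-out: GFP aggregate count by laser scanning cytometer (488 nm excitation, 500-530 nm emission, 1–25 µm objects >6 SD above background). Cells: PC12, inducible HTTex1-Q103-GFP, 100 nM tebufenozide; compounds titrated.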
HPGD block: qHTS Assay for Inhibitors of HPGD (15-Hydroxyprostaglandin Dehydrogenase); 15-hydroxyprostaglandin dehydrogenase [NAD(+)] (Homo sapiens), P15428; purified HPGD, NADH fluorescence kinetic, PGE2 substrate; Potency, µM, for the others: at the highest dose activity change, negative = inhibition, hits mostly inhibitors; actives 4.3% (n = 150,000); AID 894, 2007; further: on the % scale 0 is the no-effect control and ±100 the full control effect
Target sequence (P15428 whole entry, looked up): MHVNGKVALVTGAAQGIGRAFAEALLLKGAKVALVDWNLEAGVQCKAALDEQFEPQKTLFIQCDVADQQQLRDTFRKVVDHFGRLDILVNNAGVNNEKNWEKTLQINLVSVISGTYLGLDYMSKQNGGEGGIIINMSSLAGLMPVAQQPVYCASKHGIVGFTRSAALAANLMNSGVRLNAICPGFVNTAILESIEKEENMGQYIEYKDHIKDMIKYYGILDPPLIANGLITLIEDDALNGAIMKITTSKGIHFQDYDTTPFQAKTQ
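NADH formation kinetics: reaction with 30 uM PGE2 and 1 mM NAD+ (final), 20 nM enzyme, Tris-HCl pH 8 with Tween 20, after 15 min compound preincubation at room temperature. Fluorescence change, last versus first of five reads.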
ALDH1A1 inh: qHTS Assay for Inhibitors of Aldehyde Dehydrogenase 1 (ALDH1A1); Purified ALDH1A1, NADH fluorescence, propionaldehyde substrate; AID 1030, 2008; Aldehyde dehydrogenase 1A1 (Homo sapiens), P00352; Potency, µM (titrated, usually from 75.3 µM), for inactives: at the highest dose activity, negative = inhibition, hits mostly inhibitors; actives 7.3% (n = 220,000);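 further: plate controls were no enzyme wells and a reference inhibitor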
The depositor's hits bear a star; ? = inconclusive; . = no result shown; [ ] = another dose, or the depositor's remark. Only some compounds are listed: those with a hit (about 8.8% of all), similar ones and a draw of the others. Unless noted, the call rests on the fitted dose curve; in most records, active means well fitted inhibition curve with a large enough effect (not every such curve was filed as active); inconclusive means small, poorly fitted or top-dose-only effect, or another doubt; inactive means no such curve, though single readings can be large or run the other way. Potency means the concentration at half of the fitted maximal effect.

SMILES	LMNA splice mod	HTT cytoprotect	HTT aggregate	HPGD block	ALDH1A1 inh
CCC(c1nnnn1Cc1cccs1)N1CCN(C(=O)c2ccco2)CC1 (stereo unspecified)	-6.8%[46 µM]	21.4%[10 µM]	22.3%[9.22 µM]	.	?
COc1cc(SC)ccc1C(=O)NCCCOC(C)C	-7.3%	-3.3%	-19.0%	-12.8%	3.9%
COCCNC(=O)c1ccc(N2CCCCC2)c(NS(=O)(=O)c2ccc(C)cc2)c1	-4.3%	-4.0%[10 µM]	8.7%	-19.0%	8.91µM*
N#CC1=C2SCN(c3ccc(F)cc3)CN2C(=O)CC1c1cccc(F)c1 (stereo unspecified)	-5.2%	-28.5%	7.0%	5.62µM*	1.89µM*
O=C(CSc1nccn1-c1ccccc1)Nc1ccc2c(c1)OCO2	?	-10.8%	1.1%	-17.9%	?
CN(C)Cc1nsc(N(C)C)n1	.	-12.7%[10 µM]	.	0.7%	-6.4%[13.5 µM]
Cc1ccc(-c2nnn(CC(=O)Nc3ccccc3-c3ccccc3)n2)c(-n2cnnn2)c1	-2.6%	-24.8%	-6.5%[9.22 µM]	-8.5%	25.1µM*
Cc1ccccc1C(=O)Nc1nnc(SCc2cc(=O)c3c(C)ccc(C)c3[nH]2)s1	-5.8%[46 µM]	.	.	.	.
O=C(CN1NS(=O)(=O)c2ccccc2C1=O)Nc1ccccc1OC(F)F	5.2%	3.8%	-11.1%[9.22 µM]	-7.8%	-19.2%
O=Cc1cn(CC(=O)N2CCc3ccccc32)c2ccccc12	-21.8%[46 µM]	-14.9%[10 µM]	-9.7%	.	17.8µM*
O=C1CCSc2ccc(Cl)cc2N1Cc1ccccc1	5.1%	17.1%	?	-3.5%	1.7%
COc1ccc(C(=O)n2c(SC)nc3cc4c(cc32)OCCO4)cc1	16.0%	-48.3%	-4.4%	-15.7%	?
COc1ccc(CCNc2nc(SCc3ccc(F)cc3)nc3ccccc23)cc1OC	-8.9%[46 µM]	.	.	.	.
COc1ccccc1-c1ccc2ncnc(N3CCN(C)CC3)c2c1	?	-62.1%	.	?	?
COC(=O)C1C(=O)C2=C(CC1C)NC(C)=C(C(=O)OC1CCCCC1)C2c1ccc(N(C)C)cc1 (stereo unspecified)	-14.9%	-1.5%[10 µM]	-21.1%	-15.8%	8.91µM*
CC(C)Cn1c(-c2ccccc2F)n[nH]c1=S	0.2%	4.6%	10.9%	-23.6%	-12.4%
N#C/C(=C/c1ccc(N2CCOCC2)o1)C(=O)Nc1ccccc1	?	-10.5%[10 µM]	-18.7%[9.22 µM]	.	22.4µM*
COc1ccc(C(C[N+](=O)[O-])c2c(-c3ccccc3)cc3ccccn23)c(OC)c1 (stereo unspecified)	-20.6%	17.9%	?	22.4µM*	?
CC12CCC(CC1=O)C2(C)C (stereo unspecified)	.	2.1%	.	-10.2%	7.08µM*
COc1ccc(CCN2C(=O)CC(N3CCN(C/C=C/c4ccccc4)CC3)C2=O)cc1OC (stereo unspecified)	.	14.2%[10 µM]	-0.4%[9.22 µM]	.	.
CN(C)c1ccc(CNC(=O)C2CCN(Cc3cc4ccccc4n3Cc3ccccc3)CC2)cc1	-7.5%[46 µM]	.	.	.	.
COc1ccc(CCNC(=O)Cc2cccs2)cc1	9.3%	.	-3.2%	35.5µM*	2.3%
Cc1ccc(NC(=O)c2oc3c(c2C)C(=O)CC(C)(C)C3)cc1	-5.1%	-6.2%[0.074 µM]	-13.3%	-2.9%	?
CC(C)(C)c1cnnn1-c1ccc(NC(=O)c2ccc3c(c2)OCO3)cc1	-12.3%	8.0%[10 µM]	-22.4%	-26.3%	11.9µM*
CC(C)(C)c1ccc(/C=C/C(=O)c2ccc(NC3=NCCCS3)cc2)cc1	?	12.3%[10 µM]	-3.3%	20µM*	20.1%
CCN(CC)COC(=S)S	.	-32.2%[10 µM]	.	3.16µM*	2.82µM*
